Drawing on PubChem BioAssay (NCI), this text covers growth for 38 molecules.

Each structure is given as a SMILES string. About 83,000 compounds went through this panel and 20% of them were active in at least one assay; those are over-represented in the sample as a whole.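 Single-dose data. Exposure time 48 hours. Values below 10 considered active.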 Unmarked numbers belong to inactive results. Activity calls are given as the source filed them.

One experiment concerns BT-549 breast. The experiment can be described thus: NCI-60 one-dose screen, 48 h (100 = growth as untreated, 0 = no growth, -100 = all killed). The settings on record: 10 µM unless noted.
In the case of `CCN(CC)CCCNc1ccc(Nc2ccc(OC)cc2)cc1`, the growth is 59%. In the case of `COc1ccc(-c2c(N)n[nH]c2-c2ccc(Cl)cc2O)cc1OC`, the growth was 105%. As for `CCN(CC)c1ccc(C(=O)c2ccc(N(CC)CC)cc2)cc1`, the growth was 4.9% (active). For `COc1ccc(-c2nc(SCC(=O)Nc3nc(-c4ccccc4)cs3)[nH]c(=O)c2C#N)cc1`, the growth was 92.4%. For `CC(C)(C)OC(=O)Nc1ccc2c(c1)C(NC(=O)Nc1cccc(C#N)c1)CC(C)(C)O2` (stereo not given), the growth was 29%. On the same count and under the same terms, the value for `CCCCCCCCCCCC(c1ccccc1)[N+](C)(C)C` (stereo not given) was -36.3% (active).

For `COc1ccc(C(=NN=C(N)N)c2ccc(OC)cc2)cc1`, the growth was 30.6%. Consider `O=C(NC(CSSCC(NC(=O)c1ccccc1)C(=O)O)C(=O)O)c1ccccc1` (stereo not given), for which the growth was 91.1%.

In the case of `Cn1c(=O)c2[nH]c(NN)nc2n(C)c1=O`, the growth is 84.7%. Same read-out and setting: the value for `CCN(CCNc1ccc(C)c2sc3ccccc3c(=O)c12)CC(C)(C)O` was 93.4%; that for `COc1ccc(C(=O)Nn2c(NCC(=O)N3c4ccccc4Sc4ccccc43)nnc2-c2ccc(O)cc2)cc1` was 96.5%; that for `CCC1(C2CCCC2)NC(=O)NC1=O` (stereo not given) was 95.3%. With `O=[N+]([O-])c1ccc(C2CC(c3ccccc3)=Nc3ccccc3S2)cc1` (stereo not given), the growth is 95%. As for `Cn1c(=O)c2c(nc(Cl)n2CCl)n(C)c1=O`, the growth was 61.8%. For the molecule `O=C1Nc2ccccc2/C1=C/c1cn(C(=O)c2c(Cl)cccc2Cl)c2ccccc12`, the growth is 51.7%. `O=C1Nc2ccccc2/C1=C/c1cn(C(=O)c2ccc(Cl)cc2)c2ccccc12`: the growth is 96.4%. On to `N=C1CCC(=N)c2c1c(O)c1ccccc1c2O`, for which the growth was 97.1%. Take `Cc1ccc(S(=O)(=O)N/N=C\c2cc(Cl)ccc2O)cc1`: the growth is 91.7%. Consider `COc1cc(N2C(=O)c3nccnc3C2=O)cc(OC)c1OC`, for which the growth is 95.2%.

As to `CCC(CO)Nc1nc2ccc(Cl)cc2c2ccccc12` (stereo not given), the growth was 70.6%. As to `Cc1ccc(C2SCC(=O)N2Cc2ccccc2)cc1` (stereo not given), the growth is 99%. For the molecule `CCOC(=O)c1csc(NC(=O)COc2cccc(/C=C3\Oc4cc(OC)ccc4C3=O)c2)n1`, the growth was 84.7%.

A further experiment relates to MDA-MB-435 melanoma. The description is as above. The settings on record: 10 µM unless noted.
For the molecule `CCN(CC)CCCNc1ccc(Nc2ccc(OC)cc2)cc1`, the growth is 82.7%.

In the case of `COc1ccc(-c2c(N)n[nH]c2-c2ccc(Cl)cc2O)cc1OC`, the growth is 69.7%. Regarding `c1csc(-c2c3ccc(=[N+]4CCCCC4)cc-3oc3cc(N4CCCCC4)ccc23)c1`, the growth is -46.5% (active). In the case of `NS(=O)(=O)c1ccc(-n2nc(C(=O)N/N=C\c3ccc(F)cc3)cc2-c2ccc(Cl)cc2)cc1`, the growth is 94.3%.

As to `CCN(CC)c1ccc(C(=O)c2ccc(N(CC)CC)cc2)cc1`, the growth is 0.459% (active).

For the molecule `COc1ccc(-c2nc(SCC(=O)Nc3nc(-c4ccccc4)cs3)[nH]c(=O)c2C#N)cc1`, the growth is 101%.

As to `O=S(=O)(O)c1ccc(N/N=C/c2ccccc2Cl)cc1`, the growth is 102%.

As to `CC(C)(C)OC(=O)Nc1ccc2c(c1)C(NC(=O)Nc1cccc(C#N)c1)CC(C)(C)O2` (stereo not given), the growth was 39.4%.

Consider `CCCCCCCCCCCC(c1ccccc1)[N+](C)(C)C` (stereo not given), for which the growth was 8.21% (active).

Regarding `COc1ccc(C(=NN=C(N)N)c2ccc(OC)cc2)cc1`, the growth was -35.2% (active). Regarding `COc1ccc(NC(=O)CSc2nnc(-c3cc(-c4ccccc4)nc4ccccc34)n2-c2ccccc2)cc1`, the growth was 99.2%. `O=C(NC(CSSCC(NC(=O)c1ccccc1)C(=O)O)C(=O)O)c1ccccc1` (stereo not given): the growth was 103%. With `Cn1c(=O)c2[nH]c(NN)nc2n(C)c1=O`, the growth was 106%. As for `N/C(=N/N=C/c1ccccc1)N/N=C\c1ccccc1`, the growth is -3.26% (active). Same read-out and setting: the value for `CCN(CCNc1ccc(C)c2sc3ccccc3c(=O)c12)CC(C)(C)O` was 79%; that for `N#Cc1nc(C#N)c(Sc2ccccc2)c(Sc2ccccc2)c1Sc1ccccc1` was -14.2% (active).

Regarding `COc1ccc(C(=O)Nn2c(NCC(=O)N3c4ccccc4Sc4ccccc43)nnc2-c2ccc(O)cc2)cc1`, the growth is 102%.

In the case of `CCC1(C2CCCC2)NC(=O)NC1=O` (stereo not given), the growth was 102%. As for `O=[N+]([O-])c1ccc(C2CC(c3ccccc3)=Nc3ccccc3S2)cc1` (stereo not given), the growth was 103%. For `Cn1c(=O)c2c(nc(Cl)n2CCl)n(C)c1=O`, the growth is 43.5%. As for `O=C(CCCCCCSc1nc(-c2ccccc2)cc(-c2ccc(Cl)cc2)n1)NO`, the growth was 19.4%. For `CC1(C)CC(=O)CC2(C1)N=C(N)Nc1nc3ccccc3n12` (stereo not given), the growth is 104%. For `COc1ccccc1N1C(=O)/C(=C/C2=Cc3ccccc3OC2)SC1=S`, the growth was 97.8%.

Take `O=C(CSc1nccc(Nc2ccc(S(=O)(=O)Nc3nccs3)cc2)n1)c1ccc(F)cc1`: the growth is 104%. Regarding `O=C1Nc2ccccc2/C1=C/c1cn(C(=O)c2c(Cl)cccc2Cl)c2ccccc12`, the growth is 85.7%.

As to `O=C1Nc2ccccc2/C1=C/c1cn(C(=O)c2ccc(Cl)cc2)c2ccccc12`, the growth was 110%. In the case of `N=C1CCC(=N)c2c1c(O)c1ccccc1c2O`, the growth was 114%. The same measure, in the same setting: as for `Cc1ccc(S(=O)(=O)N/N=C\c2cc(Cl)ccc2O)cc1`, the figure is 82%; as for `COc1ccc(-c2[nH]c(=S)n(C(CC3(C)NCC(=O)N3n3c(-c4ccccc4)cc(C)nc3=S)c3ccc(OC)cc3)c(=O)c2Br)cc1` (stereo not given), 57.4%. In the case of `COc1cc(N2C(=O)c3nccnc3C2=O)cc(OC)c1OC`, the growth is 107%.

Consider `COc1ccc(Cl)cc1NC(=O)C(Br)C(Br)C(=O)O` (stereo not given), for which the growth is 34.2%. In the case of `CS(=O)(=O)c1ccc(Nc2nc(N[C@H]3CCCC[C@H]3N)nc3cc[nH]c(=O)c23)cc1`, the growth is -4.07% (active). In the case of `O=c1oc2ccccc2c(Cl)c1Cl`, the growth is 52%. As for `COc1ccc(NC(=O)CSc2nnc(-c3cc(-c4ccc(S(N)(=O)=O)cc4)nc4ccccc34)n2-c2ccccc2)cc1`, the growth was 92.2%. As for `CCC(CO)Nc1nc2ccc(Cl)cc2c2ccccc12` (stereo not given), the growth is 58%. On to `Cc1ccc(C2SCC(=O)N2Cc2ccccc2)cc1` (stereo not given), for which the growth was 95.4%.

Turning to `CCOC(=O)c1csc(NC(=O)COc2cccc(/C=C3\Oc4cc(OC)ccc4C3=O)c2)n1`, the growth is 90.5%. The same measure, in the same setting: the value for `N#C/C(=C\c1ccc(-c2ccccc2F)o1)c1nc(-c2ccco2)cs1` was 101%.
